Bioassay records as filed in PubChem BioAssay.
IDE exosite FP: displaces the probe from the exo-site of human IDE | purified IDE, FL-6b probe fluorescence polarization; active compounds read low | z-score at 20 µM | actives 6.3% (n = 17,000);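 active means z-score of -3 or lower, meaning strong loss of probe binding signal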;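 further: His-tagged human IDE residues 42-1019 made in E. coli with 30 nM FL-6b probe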
* hit, by the source's call. Many of the other results were omitted from the sample, so hits are more common in it than they were.

SMILES	IDE exosite FP
COc1ccc(-c2ccc([C@H]3[C@@H](CO)N4C(=O)CN(C(=O)NC(C)C)C[C@H]34)cc2)cc1	-0.408
Cc1ccc(-c2ccc([C@@H]3[C@@H](CO)N4C(=O)CN(C(=O)c5ccncc5)C[C@H]34)cc2)cc1	-0.284
O=C(c1cccc(F)c1)N1CCCCN2[C@H](C1)[C@@H](c1ccc(-c3cccnc3)cc1)[C@@H]2CO	0.887
CC(C)NC(=O)N1CCCCN2[C@@H](CO)[C@H](c3ccc(C#Cc4ccccc4)cc3)[C@@H]2C1	-11.1*
COc1ccccc1NC(=O)N1CCCCN2[C@@H](CO)[C@@H](c3ccc(-c4cccc(C)c4)cc3)[C@@H]2C1	-2.19
CN1C(=O)c2cc(NC(=O)Nc3ccccc3Cl)ccc2OC[C@@H]2O[C@@H](CC(=O)NCCCN3CCOCC3)CC[C@H]21	-1.04
COc1ccccc1-c1ccc(C2[C@@H]3CN(S(=O)(=O)c4ccc(C)cc4)C[C@H]2N3)cc1 (stereo not given in full)	-1.17
CCCNC(=O)N1CC2(C1)CN(Cc1ccc(F)cc1)[C@H](CO)c1[nH]c3cc(OC)ccc3c12	0.533
COCC(=O)Nc1ccc2c(c1)C(=O)N(C)[C@@H]1CC[C@@H](CC(=O)NCCCN(C)C)O[C@H]1CO2	0.712
Cc1cccc(-c2ccc([C@H]3[C@H](CO)N4CCCCN(S(=O)(=O)c5ccccc5C)C[C@@H]34)cc2)c1	1.3
Cc1ccccc1-c1ccc(C2[C@H]3CNC[C@@H]2N3S(=O)(=O)c2ccccc2)cc1 (stereo not given in full)	-1.47
CN(C)C(=O)C[C@@H]1CC[C@@H]2[C@H](COC[C@H](O)CN2S(=O)(=O)c2ccccc2Cl)O1	1.37
Cn1cnc(S(=O)(=O)N2CCCCN3[C@H](C2)[C@H](c2ccc(-c4ccccc4)cc2)[C@@H]3CO)c1	1.67
O=C(Nc1ccccc1F)N1CC(=O)N2[C@H](CO)[C@@H](c3ccc(-c4cccnc4)cc3)[C@H]2C1	-1.14
COc1ccc2c3c([nH]c2c1)[C@H](CO)N(C(=O)NC(C)C)CC31CCN(C(=O)c2cnccn2)CC1	-0.517
Cc1cccc(-c2ccc([C@@H]3[C@@H](CO)N4CCCCN(S(=O)(=O)c5cn(C)cn5)C[C@H]34)cc2)c1	-0.699
COc1ccc(C[C@@H]2CCn3nncc3COC[C@@H](CC(C)C)NC2=O)cc1	-1.2
COc1cccc(C(=O)Nc2ccc3c(c2)C(=O)N(C)[C@H]2CC[C@@H](CC(=O)N[C@H](C)c4ccccc4)O[C@@H]2CO3)c1	-3.58*
COc1ccccc1C#Cc1ccc([C@@H]2[C@@H](CO)N3CCCCN(C(=O)C4CCC4)C[C@H]23)cc1	-8.25*
CCC(=O)N1CCCCN2[C@H](C1)[C@@H](c1ccc(C#Cc3ccccc3F)cc1)[C@@H]2CO	-6.53*
CCC(=O)N1CCCCN2[C@H](CO)[C@@H](c3ccc(-c4ccc(F)cc4)cc3)[C@H]2C1	1.42
C/C=C/c1ccc([C@H]2[C@@H](CO)N(C(C)=O)[C@@H]2CN(CCC)C(=O)C2CCC2)cc1	2.69
CCCN1[C@H](CO)[C@H](c2ccc(-c3ccccc3F)cc2)[C@@H]1CNC(=O)C1CCC1	-2.01
Cc1ccccc1-c1ccc([C@@H]2[C@H]3CN(C(=O)c4cccnc4)CCCCN3[C@H]2CO)cc1	-7.33*
Cc1noc(C)c1NC(=O)N1C[C@H](O)COC[C@H]2O[C@@H](CC(=O)N[C@H]3CCN(Cc4ccccc4)C3)CC[C@@H]21	-1.65
SMILES	IDE exosite FP
O=S(=O)(c1cccs1)N1CCCCN2[C@H](C1)[C@H](c1ccc(C3=CCCC3)cc1)[C@@H]2CO	0.976
COc1ccccc1-c1ccccc1[C@@H]1[C@H](C#N)N(C(=O)C2CCOCC2)[C@H]1CO	-1.68
COCC(=O)N1CCCCN2[C@H](CO)[C@@H](c3ccc(-c4cccc(C)c4)cc3)[C@@H]2C1	-5.29*
Cc1cccc(-c2ccc([C@@H]3[C@@H](CO)N4CCCCN(C(=O)NC(C)C)C[C@@H]34)cc2)c1	-5.51*
Cc1ccc(-c2ccc([C@@H]3[C@@H](CO)N4CCCCN(S(=O)(=O)c5ccccc5C)C[C@@H]34)cc2)cc1	2.21
O=C(Cc1ccccc1)N1CC(=O)N2[C@H](CO)[C@H](c3ccc(C#Cc4ccccc4)cc3)[C@H]2C1	-1.27
COc1ccc2c3c([nH]c2c1)[C@H](CO)N(Cc1nccs1)CC31CCN(C(=O)C2CCCCC2)CC1	-0.967
COc1ccccc1CNC(=O)C[C@@H]1CC[C@@H]2[C@H](COC[C@@H](O)CN2Cc2ccc3c(c2)OCO3)O1	0.856
O=C(Cc1ccccc1)N1CC(=O)N2[C@H](CO)[C@H](c3ccc(Br)cc3)[C@H]2C1	-1.63
CN1c2ccc(Br)cc2[C@@H]2[C@@H](CCN2C(=O)Nc2cccc(F)c2)[C@@H]1CO	-0.6
CCCN(C)C[C@H]1OCCCC[C@@H](C)Oc2ccc(NC(=O)CCCN(C)C)cc2C(=O)N([C@@H](C)CO)C[C@H]1C	0.797
COc1ccc(CN2CC3(CN(C(=O)Cc4ccccc4)C3)c3c([nH]c4cc(OC)ccc34)[C@@H]2CO)cc1	-1.75
C[C@H](NC(=O)C[C@@H]1CC[C@H]2[C@@H](COC[C@@H](O)CN2Cc2ccc(C(F)(F)F)cc2)O1)c1ccccc1	-0.218
COCC(=O)N1CCCCN2[C@@H](CO)[C@H](c3ccc(C#Cc4cccnc4)cc3)[C@@H]2C1	-6.27*
COc1cccc(-c2ccc([C@H]3[C@@H](CO)N4CCCCN(C(=O)c5ccc(F)cc5)C[C@@H]34)cc2)c1	-0.66
Cc1ccccc1-c1ccc([C@@H]2[C@@H](CO)N3C(=O)CN(C(=O)c4ccncc4)C[C@H]23)cc1	-2.31
COCC(=O)N1CC2(C1)CN(Cc1nccs1)[C@H](CO)c1c2c2ccc(OC)cc2n1C	1.01
Cc1ccccc1-c1ccc([C@@H]2[C@@H](CO)N3CCCCN(C(=O)c4cccnc4)C[C@H]23)cc1	-2.23
COc1cccc(C#Cc2ccc([C@@H]3[C@H](CO)N4C(=O)CN(C(=O)Cc5ccccc5)C[C@@H]34)cc2)c1	-0.783
COc1ccc2c3c(n(C)c2c1)[C@H](CO)N(C(=O)C1CCOCC1)CC31CCN(C(=O)c2ccncc2)CC1	-0.192
N#C[C@H]1[C@@H](c2ccccc2-c2cccc(F)c2)[C@@H](CO)N1C(=O)c1cccnc1	-0.193
O=C(Nc1ccccc1F)N[C@H]1CC[C@H](CCNC(=O)C2CC2)O[C@@H]1CO	0.684
O=S(=O)(c1ccc(F)cc1)N1C[C@@H]2N[C@H](C1)C2c1ccc(/C=C/c2ccccc2)cc1 (stereo not given in full)	0.825
O=C(Cc1cccnc1)N1CC(=O)N2[C@H](C1)[C@@H](c1ccc(/C=C/c3ccccc3)cc1)[C@@H]2CO	-4.73*
O=C(Nc1ccc(F)cc1)N1CC(=O)N2[C@H](CO)[C@@H](c3ccc(C4=CCCC4)cc3)[C@H]2C1	0.748
SMILES	IDE exosite FP
N#C[C@@H]1[C@H](c2ccc(C#Cc3ccccc3F)cc2)[C@@H](CO)N1C(=O)c1cccnc1	-4.03*
CC(C)NC(=O)N1CCCCN2[C@H](CO)[C@H](c3ccc(C#C[C@@H](C)O)cc3)[C@@H]2C1	0.601
O=S(=O)(c1cccc(F)c1)N1CC[C@@H]2[C@H]1c1cc(Br)ccc1N[C@@H]2CO	0.882
CC(=O)N1CCCCN2[C@@H](CO)[C@@H](c3ccc(-c4ccccc4)cc3)[C@@H]2C1	-1.84
CC(=O)NC[C@H]1[C@H](c2ccc(-c3ccccc3F)cc2)[C@@H](CO)N1C(C)=O	-0.758
Cc1ccccc1-c1ccc(C2[C@H]3CNC[C@@H]2N3S(=O)(=O)Cc2ccccc2)cc1 (stereo not given in full)	-7.28*
N#C[C@H]1N[C@H](CO)[C@H]1c1ccc(C#Cc2ccccc2F)cc1	-0.0746
